Experimental data published in PubChem BioAssay.
Activity calls are given as the source filed them.

Tests used:
[1] = optical density shifts of acrAB sulA E. coli – strain DRC41, OD650, 48 h, E. coli filamentation inducer project, primary screen (AID 1152); settings: higher = more signal, called active from +8 up or from −8 down;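 further: E. coli MC1000 strain DRC41 lacking acrAB efflux pump and sulA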
[2] = probe aLefty1 binding on compound microarray – biochemical, small-molecule microarray, 635/667 nm fluorescence, primary screen (AID 1153); settings: higher = more signal;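 further: score merges spot fluorescence with signal-to-noise ratio from the scanned slide images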
[3] = plasmodial surface anion channel blockers, osmotic lysis – cell-based, P. falciparum Indochina, OD700, 1 h, primary screen (AID 1154); settings: P. falciparum Indochina infected RBC osmotic lysis, higher = more signal, called active from +8 up or from −8 down
[4] = plasmodial surface anion channel blockers, osmotic lysis – cell-based, P. falciparum Indochina, OD700, 2 h, primary screen (AID 1155);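 further: lysis reports solute entry through the parasite surface anion channel PSAC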; settings: P. falciparum Indochina infected erythrocytes, higher = more signal, called active from +8 up or from −8 down
[5] = changes in parasitized red cell lysis, either direction – P. falciparum Indochina, OD700, 3 h, PSAC antagonist project, primary screen (AID 1156); settings: P. falciparum-infected erythrocytes, osmotic lysis, higher = more signal, called active from +8 up or from −8 down
[6] = plasmodial surface anion channel blockers, osmotic lysis – cell-based, P. falciparum Indochina, OD700, 18 h, primary screen (AID 1157); settings: P. falciparum Indochina infected erythrocytes, osmotic lysis OD700, 18 h; higher = more signal, called active from +8 up or from −8 down
[7] = S6 kinase pathway phospho-S6 level changes – cell-based, A549, cytoblot, luminescence, serum-stimulated, primary screen (AID 1158); settings: 5 h, higher = more signal;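 further: serum-stimulated A549 lung adenocarcinoma cells; signal is phosphorylated S6 detected by cytoblot immunostaining with HRP secondary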
[8] = molecular target: NADPH oxidase 2 (Homo sapiens) (UniProt P04839); assay: compounds shifting NOX2 Amplex Red fluorescence – cell-based, HEK293-NOX2, PMA-stimulated, NOX inhibitor project, primary screen (AID 1159); settings: 45 min, higher = more signal, called active from +8 up or from −8 down; further: test concentration not given here
[9] = molecular target: NADPH oxidase 4 (Homo sapiens) (UniProt Q9NPH5); assay: compounds shifting NOX4 Amplex Red fluorescence – cell-based, HEK293-NOX4, tetracycline-induced, NOX inhibitor project, primary screen (AID 1160); settings: HEK293-NOX4, Amplex Red H2O2 fluorescence, 45 min; higher = more signal, called active from +8 up or from −8 down
[10] = molecular target: NADPH oxidase 5 (Homo sapiens) (UniProt Q96PH1); assay: compounds shifting NOX5 Amplex Red fluorescence – cell-based, HEK293-NOX5, NOX inhibitor project, primary screen (AID 1161); settings: HEK293-NOX5, ionomycin, 45 min, higher = more signal
Sequence of NADPH oxidase 5 (Homo sapiens) (Q96PH1 whole entry, looked up): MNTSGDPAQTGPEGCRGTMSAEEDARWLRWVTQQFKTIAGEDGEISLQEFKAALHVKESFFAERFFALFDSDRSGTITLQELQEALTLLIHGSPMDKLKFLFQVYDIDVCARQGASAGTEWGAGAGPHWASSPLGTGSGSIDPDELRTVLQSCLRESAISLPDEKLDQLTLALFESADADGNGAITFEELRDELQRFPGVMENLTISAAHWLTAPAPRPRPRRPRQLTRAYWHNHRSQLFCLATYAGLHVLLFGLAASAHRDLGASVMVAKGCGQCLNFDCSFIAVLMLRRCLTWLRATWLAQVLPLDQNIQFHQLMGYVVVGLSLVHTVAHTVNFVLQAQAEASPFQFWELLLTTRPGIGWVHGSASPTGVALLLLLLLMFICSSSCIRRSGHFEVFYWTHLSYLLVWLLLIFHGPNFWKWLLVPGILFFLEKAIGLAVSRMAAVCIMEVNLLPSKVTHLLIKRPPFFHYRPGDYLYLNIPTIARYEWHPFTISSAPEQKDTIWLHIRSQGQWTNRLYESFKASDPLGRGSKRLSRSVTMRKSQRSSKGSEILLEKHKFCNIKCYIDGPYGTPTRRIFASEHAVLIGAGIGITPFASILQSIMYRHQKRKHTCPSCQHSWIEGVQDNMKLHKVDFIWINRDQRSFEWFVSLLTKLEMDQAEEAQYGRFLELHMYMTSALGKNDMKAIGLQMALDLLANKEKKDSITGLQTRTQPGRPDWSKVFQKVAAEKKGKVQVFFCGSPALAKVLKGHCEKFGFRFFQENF

Sequence of NADPH oxidase 4 (Homo sapiens) (Q9NPH5 whole entry, looked up): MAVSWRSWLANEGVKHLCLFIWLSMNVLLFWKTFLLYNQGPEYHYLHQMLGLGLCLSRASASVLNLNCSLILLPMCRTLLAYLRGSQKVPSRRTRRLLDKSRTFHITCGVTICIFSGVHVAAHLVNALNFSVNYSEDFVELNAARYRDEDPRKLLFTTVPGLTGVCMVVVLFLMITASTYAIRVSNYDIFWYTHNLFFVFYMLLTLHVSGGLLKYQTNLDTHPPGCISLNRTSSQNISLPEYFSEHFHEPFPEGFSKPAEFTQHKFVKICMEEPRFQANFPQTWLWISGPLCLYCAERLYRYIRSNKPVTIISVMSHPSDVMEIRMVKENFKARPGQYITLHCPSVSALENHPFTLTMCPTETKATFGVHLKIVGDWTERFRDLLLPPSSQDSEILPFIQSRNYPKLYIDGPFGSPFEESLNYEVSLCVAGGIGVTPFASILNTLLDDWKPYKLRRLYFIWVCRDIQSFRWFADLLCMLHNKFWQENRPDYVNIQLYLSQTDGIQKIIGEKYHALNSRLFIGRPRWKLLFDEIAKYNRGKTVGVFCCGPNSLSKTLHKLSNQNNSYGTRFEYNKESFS
Sequence of NADPH oxidase 2 (Homo sapiens) (P04839 whole entry, looked up): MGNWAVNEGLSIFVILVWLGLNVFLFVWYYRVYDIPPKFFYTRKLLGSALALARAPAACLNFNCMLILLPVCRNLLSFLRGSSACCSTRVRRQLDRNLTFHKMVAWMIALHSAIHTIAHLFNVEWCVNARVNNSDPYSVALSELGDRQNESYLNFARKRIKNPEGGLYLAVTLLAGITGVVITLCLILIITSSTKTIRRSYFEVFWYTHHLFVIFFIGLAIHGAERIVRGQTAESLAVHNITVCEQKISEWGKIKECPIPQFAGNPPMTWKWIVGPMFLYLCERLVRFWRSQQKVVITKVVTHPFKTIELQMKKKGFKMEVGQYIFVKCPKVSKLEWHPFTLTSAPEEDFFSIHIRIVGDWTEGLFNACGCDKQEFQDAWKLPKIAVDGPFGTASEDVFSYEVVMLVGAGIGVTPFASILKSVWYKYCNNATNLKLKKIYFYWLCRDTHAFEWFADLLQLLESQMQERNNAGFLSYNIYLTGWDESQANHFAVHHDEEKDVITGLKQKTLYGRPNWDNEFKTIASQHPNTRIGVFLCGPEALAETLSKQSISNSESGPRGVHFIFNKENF

| SMILES | z-score [1] | composite z-score [2] | z-score [3] | z-score [4] | z-score [5] | z-score [6] | z-score [7] | z-score [8] | z-score [9] | z-score [10] |
| --- | --- | --- | --- | --- | --- | --- | --- | --- | --- | --- |
| CC(C)C[C@@H]1NC(=O)[C@@H]2C[C@H](C(=O)NCCCCCN)[C@H](c3ccc(O)cc3)N2C1=O | -0.899 (inactive) | -0.463 | 0.932 (inactive) | -0.0263 (inactive) | -0.302 (inactive) | 0.0068 (inactive) | -0.928 | -0.125 (inactive) | -1.36 (inactive) | 0.553 |
| C=C[C@@H](OC)[C@H](OC(=O)Nc1ccc(SC)cc1)c1ccc(O)c(F)c1 | -1.51 (inactive) | 0.44 | 24.7 (active) | 7.57 (inactive) | 2.98 (inactive) | 1.31 (inactive) | -0.618 | -2.6 (inactive) | -2.4 (inactive) | -1.26 |
| CCCC[C@@H]1C[C@H]1[C@@H](NC(=O)c1ccccc1)c1ccc(C(F)(F)F)cc1 | -0.903 (inactive) | 0.361 | -0.512 (inactive) | 0.0991 (inactive) | 0.162 (inactive) | 0.739 (inactive) | -0.295 | -0.3 (inactive) | -0.742 (inactive) | 0.689 |
| O=C1O[C@H](c2ccccc2)[C@H](c2ccccc2)N2[C@H]1[C@@H](C(=O)Nc1nc3ccccc3s1)[C@]1(C(=O)Nc3ccc(C#CCCO)cc31)[C@H]2c1ccc(O)cc1 | -0.742 (inactive) | 0.026 | 0.402 (inactive) | 1.05 (inactive) | -5.42 (inactive) | 1.23 (inactive) | -0.263 | 1.08 (inactive) | 0.38 (inactive) | -0.901 |
| COC(=O)[C@@]1(Cc2ccc(F)cc2)[C@H]2c3cc(C(=O)N4CCCC4)n(CCN4CNCC4=O)c3C[C@H]2CN1C(=O)c1ccccc1 | -1.59 (inactive) | 0.497 | 1.85 (inactive) | 0.811 (inactive) | 2.24 (inactive) | 0.937 (inactive) | 1 | 0.821 (inactive) | -0.489 (inactive) | -5.26 |
| COc1ccc([Si](C)(C)[C@@H]2[C@@H](CC(=O)N(CCO)Cc3ccccc3)O[C@]3(C(=O)N(Cc4cccc(N5CCOC5=O)c4)c4ccccc43)[C@H]2C)cc1 | -0.179 (inactive) | 0.677 | 5.73 (inactive) | 1.14 (inactive) | -0.0706 (inactive) | 0.843 (inactive) | 0.475 | 1.08 (inactive) | 1.35 (inactive) | 1.75 |
| COCCCNC(=O)[C@@]1(Cc2ccccc2CN=[N+]=[N-])N=C(c2ccc(OCCCO)cc2)O[C@H]1c1ccccc1 | -0.314 (inactive) | 0.197 | 17.1 (active) | 2.76 (inactive) | 0.697 (inactive) | 1.16 (inactive) | 0.146 | -1.79 (inactive) | -0.298 (inactive) | -1.54 |
| CN1C(=O)C2C=CC(C(O)C#Cc3ccccc3)N(Nc3ccccc3)C2C1=O (stereo not given) | -0.877 (inactive) | 0.545 | 1.07 (inactive) | 0.783 (inactive) | 0.0989 (inactive) | 1.12 (inactive) | -1.19 | -1.22 (inactive) | -4.71 (inactive) | -1.8 |
| COC(=O)[C@@]1(Cc2ccccc2N=[N+]=[N-])N=C(c2ccc(OCCCO)cc2)O[C@H]1c1ccccc1N=[N+]=[N-] | 1.24 (inactive) | 0.373 | 24.9 (active) | 13.3 (active) | 0.531 (inactive) | 3.93 (inactive) | 0.342 | -1.58 (inactive) | 0.802 (inactive) | -0.833 |
| CCCCC=C[C@@H](NC(=O)c1ccc(-c2ccccc2)cc1)c1ccccc1 | -1.63 (inactive) | 0.258 | 2.54 (inactive) | 0.631 (inactive) | -0.309 (inactive) | 0.862 (inactive) | 0.0893 | -0.473 (inactive) | -1.12 (inactive) | 1.46 |
| COc1ccc([Si](C)(C)[C@H]2[C@H](CC(=O)N(CCO)Cc3ccccc3)O[C@@]3(C(=O)N(Cc4cccc(N5CCOC5=O)c4)c4ccccc43)[C@@H]2C)cc1 | 0.359 (inactive) | 0.114 | 12.9 (active) | 2.72 (inactive) | 1.68 (inactive) | 1.31 (inactive) | 0.315 | 0.681 (inactive) | 0.7 (inactive) | 2.48 |
| COC(=O)c1c(CC[C@@H](CO)NC(=O)N[C@H](Cn2cc(C3(O)CCCCC3)nn2)C(C)C)oc(C(C)=O)c1C(=O)OC | 1.51 (inactive) | 0.102 | 1.45 (inactive) | -0.141 (inactive) | 1.02 (inactive) | -0.152 (inactive) | 2.22 | -3.25 (inactive) | -0.839 (inactive) | 0.655 |
| C=C(COC)C(=O)CC[C@@H](OC(=O)c1cccnc1)c1ccc(OCCO)cc1 | -0.717 (inactive) | 0.235 | 7.63 (inactive) | 2.3 (inactive) | -1.61 (inactive) | 1.21 (inactive) | -0.482 | 0.838 (inactive) | 0.211 (inactive) | -2.85 |
| O=C1C=C(c2ccccc2)C(=O)c2ccc([C@H]3Oc4ccccc4S(=O)(=O)N4CCC[C@@H]34)cc21 | 0.864 (inactive) | -0.08 | 2.45 (inactive) | 0.0567 (inactive) | -0.37 (inactive) | -0.236 (inactive) | 0.208 | 0.398 (inactive) | -5.41 (inactive) | -6.41 |
| CCC(CC)C(O)C1C=CC2C(=O)N(c3ccccc3)C(=O)C2N1Nc1ccc(C(C)C)cc1 (stereo not given) | -0.636 (inactive) | 0.501 | 1.46 (inactive) | 1.19 (inactive) | 0.741 (inactive) | 0.801 (inactive) | -0.463 | -0.743 (inactive) | -4.43 (inactive) | -3.75 |
| CC(=O)NCCCC[C@@H]1NC(=O)[C@@H]2C[C@H](C(=O)NCCCC[N+](C)(C)C)[C@H](c3ccc(O)cc3)N2C1=O | -0.003 (inactive) | 0.389 | 0.369 (inactive) | -1.08 (inactive) | 0.267 (inactive) | -2.27 (inactive) | 1.34 | -3.26 (inactive) | -2.25 (inactive) | -4.41 |
| CN(C)c1ccc(C(O)C2C=CC3C(=O)N(c4ccccc4)C(=O)C3N2Nc2ccc([N+](=O)[O-])cc2)cc1 (stereo not given) | -1.16 (inactive) | 0.388 | 4.9 (inactive) | 1.16 (inactive) | 1.69 (inactive) | 0.73 (inactive) | -0.503 | -1.95 (inactive) | -4.56 (inactive) | -4.69 |
| O=C1OCC=C[C@H]2OC34C=CCN(Cn5nnc6ccccc65)C(=O)[C@H]3N(CCCO)C(=O)[C@@H]4[C@@H]12 (stereo not given in full) | 1.54 (inactive) | 0.0861 | 0.243 (inactive) | -1.01 (inactive) | 1.24 (inactive) | -0.602 (inactive) | 0.277 | 0.847 (inactive) | -1.42 (inactive) | 0.1 |
| C=CCN1C(=O)[C@@]2(CCS(=O)(=O)c3ccccc3)N=C(c3ccc(OCCCO)cc3)O[C@H]2c2ccccc21 | -0.135 (inactive) | 0.235 | 29.9 (active) | 25.2 (active) | 1.73 (inactive) | 6.35 (inactive) | 1.06 | -1.42 (inactive) | 1.35 (inactive) | -0.428 |
| C=C(/C(=C/C[C@H](OC(=O)c1ccncc1)c1ccc(CO)o1)c1cc(C(=O)OC)ccc1OC)C(C)C | -0.23 (inactive) | 0.0187 | 3.3 (inactive) | 0.365 (inactive) | 1.25 (inactive) | 0.136 (inactive) | -0.578 | -1.06 (inactive) | -0.154 (inactive) | -0.6 |
| C=CCN1C(=O)[C@@]2(O[C@@H](CCn3cc([C@H](O)c4ccccc4)nn3)[C@H]([Si](C)(C)c3ccc(OC)cc3)[C@H]2C)c2cc(N3CCC3=O)ccc21 | 0.359 (inactive) | -0.189 | 14.4 (active) | 1.98 (inactive) | 0.292 (inactive) | 1.01 (inactive) | -0.266 | 0.631 (inactive) | -0.498 (inactive) | 0.0158 |
| COC(=O)[C@@]1(Cc2ccc(OC)cc2)[C@@H]2C(=CC(=O)[C@H]2CC(=O)C(=O)N(C)C)CN1C(=O)c1ccccc1 | -2.06 (inactive) | 0.485 | 2.07 (inactive) | 0.584 (inactive) | 0.481 (inactive) | 1.38 (inactive) | 0.808 | -0.192 (inactive) | 1.39 (inactive) | 1.32 |
| COC(=O)[C@@]1(Cc2ccc(OC)cc2)[C@H]2c3cc(C(=O)N(C)C)n(Cc4ccc(Cl)c(C(F)(F)F)c4)c3C[C@H]2CN1C(=O)c1ccccc1 | -1.4 (inactive) | 0.357 | 7.57 (inactive) | 1.42 (inactive) | 1.01 (inactive) | 1.21 (inactive) | -0.264 | 1.19 (inactive) | -0.227 (inactive) | 1.57 |
| COC(=O)[C@@]1(Cc2ccc(OC)cc2)[C@H]2c3cc(C(=O)N(C)C)n(C[C@H](O)CO)c3C[C@H]2CN1C(=O)c1ccccc1 | -1.99 (inactive) | 0.523 | 5.61 (inactive) | 0.936 (inactive) | 1.98 (inactive) | 1.23 (inactive) | -0.364 | 0.452 (inactive) | -0.281 (inactive) | -0.527 |
